Screening data (PubChem BioAssay)
BAP1 inh: human BAP1 deubiquitinase inhibition; calls only at 20 µM; Q92560; actives 0.48% (n = 72,000); recombinant BAP1, Ub-AMC hydrolysis fluorescence kinetic; active compounds read low;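 active = activity remaining at or below 50% of control, provided the compound also passes the data quality filters; inactive = the rest, including low values that fail the filters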
DAT uptake mod: modulates human dopamine transporter uptake under cocaine; Q01959; B-score at 10 µM; AID 449768; LLC-PK1 hDAT cells, [14C]-dopamine uptake with cocaine IC80; actives deviate in either direction; actives 1.3% (n = 110,000);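 active = Z score or B-score, a plate-position-corrected score, falls beyond the plate's 99.7% confidence bounds, in either direction; inactive = both scores lie inside the 99.7% bounds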
D1 allo mod: allosteric modulators of human D1 dopamine receptor; P21728; HEK293 D1, CRE-luciferase, dopamine EC30 potentiation; actives deviate in either direction; B-score at 10 µM; actives 5.9% (n = 58,000);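 active = luminescence count or its row- and column-corrected plate score outside the 99.7% band of the plate's sample wells, on either side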
Target sequence (P21728 whole entry, looked up): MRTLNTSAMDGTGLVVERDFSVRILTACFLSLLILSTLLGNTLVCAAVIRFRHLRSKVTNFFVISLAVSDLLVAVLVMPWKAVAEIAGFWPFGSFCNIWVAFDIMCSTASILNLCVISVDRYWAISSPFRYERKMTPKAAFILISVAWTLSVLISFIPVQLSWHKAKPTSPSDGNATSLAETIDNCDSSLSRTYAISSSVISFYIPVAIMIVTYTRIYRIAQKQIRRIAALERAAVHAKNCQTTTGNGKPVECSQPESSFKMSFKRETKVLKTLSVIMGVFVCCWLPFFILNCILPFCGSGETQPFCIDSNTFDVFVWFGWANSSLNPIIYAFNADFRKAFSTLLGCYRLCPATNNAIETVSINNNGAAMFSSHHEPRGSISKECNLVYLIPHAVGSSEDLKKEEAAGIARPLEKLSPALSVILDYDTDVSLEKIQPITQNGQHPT
D1 mod confirm: confirmation of human D1 dopamine receptor allosteric modulators | actives 88% (n = 2,200) | HEK293 D1 CRE-luciferase, dopamine EC30 potentiation; active compounds read high | shares compounds with D1 allo mod | luminescence at 10 µM;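 active = luminescence in either of two replicates above the same-plate mean plus 3 SD of the low-dose dopamine control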
D1 ag no DA: activates D1 CRE-luciferase signal without dopamine present | actives 0.8% (n = 1,900) | luminescence at 10 µM | AID 646 | HEK293 D1 CRE-luciferase, luminescence, no dopamine; active compounds read high | shares compounds with D1 allo mod; in the data active = luminescence above about 3900
Isoprot counter: isoproterenol response counter-screen activity for D1 modulators; shares compounds with D1 allo mod; HEK293 D1 CRE-luciferase, isoproterenol EC30 counter-screen; active compounds read high; luminescence at 10 µM; actives 63% (n = 2,200); AID 647;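 active = luminescence in either replicate above plate mean of wells with a partly effective reference agonist dose plus 3 SD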;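 also: isoproterenol raises cAMP through native beta-adrenoceptor Gs so signal bypasses D1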
Numbers stand for hits; . = inactive; / = no result given. This excerpt belongs to a sample that is enriched for hits.

SMILES | BAP1 inh | DAT uptake mod | D1 allo mod | D1 mod confirm | D1 ag no DA | Isoprot counter
COc1ccc(Cc2cnc(NC(=O)COc3cccc(C(F)(F)F)c3)s2)cc1 | . | / | / | / | / | /
O=c1c2c(-c3ccco3)csc2nc(SCc2cn3cccnc3n2)n1-c1ccccc1 | / | . | 8.4 | 15872 | . | 12828
CCOC(=O)c1c(C)oc2cc(Br)c(OC(=O)c3ccco3)cc12 | . | / | / | / | / | /
Cc1[nH]nc(-c2ccc(OC(C)C)cc2O)c1-c1ccccc1 | . | / | / | / | / | /
COc1ccc(N/C=C2\CCOC2=O)cc1 | . | . | 3.2 | . | . | .
Cc1ccc(C)c(S(=O)(=O)n2ccnc2)c1 | . | / | / | / | / | /
Nc1ccc(N2CCN(C(=O)c3cccs3)CC2)cc1 | / | . | / | / | / | /
CC(C)Oc1cc2oc(=O)c3c(c2cc1Cl)CCC3 | . | . | . | / | / | /
COc1ccc(-c2nnc(SCC(=O)N3CCCc4ccccc43)o2)cc1OC | . | . | 16 | 19988 | . | 3384
Cc1cccc(/N=C/c2c(O)[nH]c3ccccc23)n1 | . | . | . | / | / | /
CC1Cc2ccccc2N1C(=O)CSc1nc2cc3c(cc2cc1C#N)OCO3 (centres undefined) | . | . | 5.1 | 13756 | . | 4904
CN1CCN(c2nc(-c3ccc(Cl)cc3)nc3ccccc23)CC1 | . | / | / | / | / | /
O=S(=O)(c1cccs1)N1CCN(c2ccccn2)CC1 | . | . | 11 | 10548 | . | .
CCOC(=O)N1CCC(N2Cc3cccc(C(=O)O)c3C2=O)CC1 | . | . | . | / | / | /
COc1ccc(C2NC(=O)NC(C)=C2C(=O)OCCc2ccccc2)cc1OC (centres undefined) | . | / | / | / | / | /
COc1ccc(-c2nnc(SCC#CCO)o2)cc1OC | . | . | 15 | 16500 | . | 4316
CC(C)Cn1c(=O)c(C(=O)Nc2ccncc2)c(O)c2ccccc21 | / | / | . | / | / | /
CC(NC(=O)C1CCC(=O)N1Cc1ccc(F)cc1)c1ccc2c(c1)OCCO2 (centres undefined) | . | . | 2.1 | . | . | .
COc1ccc(-c2nc(CN3CCC(C(=O)N4CCc5ccccc54)CC3)c(C)o2)cc1OC | . | . | 2.8 | 6820 | . | 3344
COc1ccc(CN2CCN(S(=O)(=O)c3ccc(NC(C)=O)cc3)CC2)cc1OC | . | . | 5.2 | 15368 | . | 3736
Cc1ccc(C(=O)Nc2ccc(NC(=O)c3ccco3)c(Cl)c2)cc1[N+](=O)[O-] | . | / | / | / | / | /
CC(C)c1ccc(-c2nc(N3CCCCC3)[nH]c(=O)c2C#N)cc1 | . | . | 5.5 | 19464 | . | .
COc1ccccc1Nc1ccc2ccccc2c1 | . | / | / | / | / | /
Cn1c(=O)[nH]c(=O)c2c1nc(SCc1ccccc1Cl)n2CCc1ccccc1 | . | / | / | / | / | /
C=CCn1c(SCc2ccc(F)cc2)nc2c1c(=O)[nH]c(=O)n2C | . | . | . | / | / | /
SMILES | BAP1 inh | DAT uptake mod | D1 allo mod | D1 mod confirm | D1 ag no DA | Isoprot counter
Cc1nc2ccc3nc(NC(=O)c4ccc(S(=O)(=O)N(C)c5ccccc5)cc4)sc3c2s1 | . | / | / | / | / | /
CC(=O)c1c(C)nn(CC(O)Cn2c3c(c4cc(C)ccc42)CCCC3=O)c1C (centres undefined) | . | . | . | / | / | /
CC(=O)c1cccc(NC(=O)CCNS(=O)(=O)c2cccc3nsnc23)c1 | . | . | . | / | / | /
CC(=O)Nc1cc(-c2ccc(Cl)cc2)nn1-c1ccccc1 | / | . | / | / | / | /
Cc1ccc(C(=O)/C=C/Nc2ccccc2C(N)=O)cc1 | / | . | / | / | / | /
N#Cc1nc(-c2ccc(F)cc2)oc1NCc1cccc2c1OCO2 | . | . | . | / | / | /
COc1cccc(Oc2cnc(N)nc2-c2ccc(OC)cc2O)c1 | . | . | 15 | 22464 | . | 5216
CCOC(=O)c1cnc(SC)nc1Nc1cccc2ccccc12 | / | . | / | / | / | /
COc1ccc(CCNC(=O)C2CC(=O)N(c3ccccc3)C2)cc1OC (centres undefined) | . | . | 2.9 | . | . | .
CCCn1nc(NS(C)(=O)=O)c2cc3cccc(C)c3nc21 | . | . | 16 | 16772 | . | 3468
CCS(=O)(=O)n1nc(-c2ccc(Cl)cc2)nc1N | . | . | 5 | 8932 | . | 3060
CCOC(=O)CSc1nc2cc(C)ccc2cc1C#N | . | . | . | / | / | /
CCOc1ccc(C2C(N3C(=O)c4cccc([N+](=O)[O-])c4C3=O)C(=O)N2c2cc(Cl)ccc2C)cc1 (centres undefined) | . | / | / | / | / | /
CCCn1c(C)cc(C(=O)CSc2nnc3n(CCC)c(=O)c4ccccc4n23)c1C | . | / | . | / | / | /
